# According to the supplement of paper PMC10849652:
# The full data set covers some 7,900 targets. This sample favours those with a hit. About 0.6% of all pairs of compound and target were hits. A number with no mark means an inactive call.
# Compound: FC(F)(F)c1ccc(/C=C/c2nc(COc3ccc(CCCCn4ccnn4)cc3)co2)cc1 [mubritinib]
# Experiment: log2 fold change, soluble protein after heating vs DMSO (PISA); higher = thermal stabilisation; K562 cells, 10 uM, 30 min; active = over 0.2 and 3.5 SD of the protein, either way, in both replicates (recomputed)
# How it was run: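 Soluble protein was quantified by TMTpro 16plex LC-MS/MS after channel sums were equalised. It was obtained as the supernatant after 21,000xg for 90 min from pooled aliquots of K562 cells (2×10^6 cells/mL, 10 μM compound, 30 min) heated for 3 min across 48°C-58°C and extracted in PBS with 0.5% NP-40 at 4°C. Thermal stability values are relative to control samples and come from duplicates. They are given as log2 fold changes.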
# Sequence of UniProt Q9NX70 (Q9NX70 whole entry, looked up): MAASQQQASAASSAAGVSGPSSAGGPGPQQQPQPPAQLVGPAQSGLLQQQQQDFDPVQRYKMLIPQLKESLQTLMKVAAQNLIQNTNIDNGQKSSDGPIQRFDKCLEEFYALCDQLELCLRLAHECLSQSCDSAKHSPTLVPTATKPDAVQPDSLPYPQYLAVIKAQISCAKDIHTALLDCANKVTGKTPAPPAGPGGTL
# Sequence of UniProt O15243 (O15243 whole entry, looked up): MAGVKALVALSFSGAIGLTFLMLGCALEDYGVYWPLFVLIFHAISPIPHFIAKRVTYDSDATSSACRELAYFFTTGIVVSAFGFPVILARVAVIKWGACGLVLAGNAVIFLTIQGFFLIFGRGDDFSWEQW
# Sequence of UniProt Q52LA3 (Q52LA3 whole entry, looked up): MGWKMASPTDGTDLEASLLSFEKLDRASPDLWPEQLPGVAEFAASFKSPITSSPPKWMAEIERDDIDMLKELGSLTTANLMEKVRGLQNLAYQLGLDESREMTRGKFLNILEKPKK
# Sequence of UniProt Q12906 (Q12906 whole entry, looked up): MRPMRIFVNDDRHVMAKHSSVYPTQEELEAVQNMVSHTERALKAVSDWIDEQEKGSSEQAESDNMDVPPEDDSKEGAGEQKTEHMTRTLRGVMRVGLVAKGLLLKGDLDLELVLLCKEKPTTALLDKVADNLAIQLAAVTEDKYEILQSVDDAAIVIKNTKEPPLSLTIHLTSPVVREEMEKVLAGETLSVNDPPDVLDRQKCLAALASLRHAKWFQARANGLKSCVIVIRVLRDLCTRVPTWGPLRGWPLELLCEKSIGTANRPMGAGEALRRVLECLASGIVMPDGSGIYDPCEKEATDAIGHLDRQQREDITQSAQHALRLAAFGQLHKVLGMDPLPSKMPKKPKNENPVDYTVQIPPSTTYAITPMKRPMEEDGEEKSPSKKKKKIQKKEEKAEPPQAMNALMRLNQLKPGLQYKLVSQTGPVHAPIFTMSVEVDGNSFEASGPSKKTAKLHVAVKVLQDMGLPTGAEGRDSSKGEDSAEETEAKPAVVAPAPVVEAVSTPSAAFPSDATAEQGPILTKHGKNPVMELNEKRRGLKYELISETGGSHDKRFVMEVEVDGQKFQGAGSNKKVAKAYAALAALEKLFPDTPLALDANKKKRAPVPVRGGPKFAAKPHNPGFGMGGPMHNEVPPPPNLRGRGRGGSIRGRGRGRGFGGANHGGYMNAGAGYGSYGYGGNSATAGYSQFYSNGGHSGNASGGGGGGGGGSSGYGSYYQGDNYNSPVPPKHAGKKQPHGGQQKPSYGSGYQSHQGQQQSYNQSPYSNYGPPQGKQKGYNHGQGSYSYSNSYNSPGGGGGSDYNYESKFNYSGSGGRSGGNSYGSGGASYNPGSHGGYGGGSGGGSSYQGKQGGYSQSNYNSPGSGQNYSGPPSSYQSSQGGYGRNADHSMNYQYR
# Sequence of UniProt O95819 (O95819 whole entry, looked up): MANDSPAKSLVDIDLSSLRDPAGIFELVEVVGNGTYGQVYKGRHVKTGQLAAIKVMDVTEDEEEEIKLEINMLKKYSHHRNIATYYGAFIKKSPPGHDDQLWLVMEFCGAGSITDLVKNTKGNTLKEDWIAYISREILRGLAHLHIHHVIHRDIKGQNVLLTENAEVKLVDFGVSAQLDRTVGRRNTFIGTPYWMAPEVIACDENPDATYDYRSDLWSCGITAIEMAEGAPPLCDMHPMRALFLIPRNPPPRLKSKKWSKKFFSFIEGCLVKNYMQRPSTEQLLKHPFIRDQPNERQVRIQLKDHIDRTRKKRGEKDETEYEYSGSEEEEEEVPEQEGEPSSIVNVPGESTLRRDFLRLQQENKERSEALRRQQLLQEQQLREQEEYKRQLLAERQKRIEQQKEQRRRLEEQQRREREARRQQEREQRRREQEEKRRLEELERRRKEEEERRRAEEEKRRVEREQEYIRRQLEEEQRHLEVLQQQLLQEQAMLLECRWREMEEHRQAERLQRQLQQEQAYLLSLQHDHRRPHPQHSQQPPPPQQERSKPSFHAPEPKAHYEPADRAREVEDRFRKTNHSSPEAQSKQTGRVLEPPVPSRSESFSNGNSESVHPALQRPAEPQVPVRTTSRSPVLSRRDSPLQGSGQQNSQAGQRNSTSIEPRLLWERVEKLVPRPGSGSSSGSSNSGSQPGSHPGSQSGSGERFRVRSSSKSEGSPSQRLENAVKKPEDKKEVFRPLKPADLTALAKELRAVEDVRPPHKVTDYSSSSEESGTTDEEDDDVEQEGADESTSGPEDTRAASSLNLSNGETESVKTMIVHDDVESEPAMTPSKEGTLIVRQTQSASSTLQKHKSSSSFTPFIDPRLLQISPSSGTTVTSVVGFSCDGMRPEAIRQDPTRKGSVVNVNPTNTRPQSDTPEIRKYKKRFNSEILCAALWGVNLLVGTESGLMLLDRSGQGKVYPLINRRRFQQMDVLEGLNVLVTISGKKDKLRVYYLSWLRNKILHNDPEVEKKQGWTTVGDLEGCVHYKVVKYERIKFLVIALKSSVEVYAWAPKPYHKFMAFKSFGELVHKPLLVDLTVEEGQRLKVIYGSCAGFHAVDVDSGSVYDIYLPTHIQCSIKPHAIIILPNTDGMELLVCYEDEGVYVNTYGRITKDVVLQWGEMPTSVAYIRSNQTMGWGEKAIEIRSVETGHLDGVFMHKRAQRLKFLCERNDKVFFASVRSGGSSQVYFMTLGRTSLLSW
# Sequence of UniProt Q9Y2E5 (Q9Y2E5 whole entry, looked up): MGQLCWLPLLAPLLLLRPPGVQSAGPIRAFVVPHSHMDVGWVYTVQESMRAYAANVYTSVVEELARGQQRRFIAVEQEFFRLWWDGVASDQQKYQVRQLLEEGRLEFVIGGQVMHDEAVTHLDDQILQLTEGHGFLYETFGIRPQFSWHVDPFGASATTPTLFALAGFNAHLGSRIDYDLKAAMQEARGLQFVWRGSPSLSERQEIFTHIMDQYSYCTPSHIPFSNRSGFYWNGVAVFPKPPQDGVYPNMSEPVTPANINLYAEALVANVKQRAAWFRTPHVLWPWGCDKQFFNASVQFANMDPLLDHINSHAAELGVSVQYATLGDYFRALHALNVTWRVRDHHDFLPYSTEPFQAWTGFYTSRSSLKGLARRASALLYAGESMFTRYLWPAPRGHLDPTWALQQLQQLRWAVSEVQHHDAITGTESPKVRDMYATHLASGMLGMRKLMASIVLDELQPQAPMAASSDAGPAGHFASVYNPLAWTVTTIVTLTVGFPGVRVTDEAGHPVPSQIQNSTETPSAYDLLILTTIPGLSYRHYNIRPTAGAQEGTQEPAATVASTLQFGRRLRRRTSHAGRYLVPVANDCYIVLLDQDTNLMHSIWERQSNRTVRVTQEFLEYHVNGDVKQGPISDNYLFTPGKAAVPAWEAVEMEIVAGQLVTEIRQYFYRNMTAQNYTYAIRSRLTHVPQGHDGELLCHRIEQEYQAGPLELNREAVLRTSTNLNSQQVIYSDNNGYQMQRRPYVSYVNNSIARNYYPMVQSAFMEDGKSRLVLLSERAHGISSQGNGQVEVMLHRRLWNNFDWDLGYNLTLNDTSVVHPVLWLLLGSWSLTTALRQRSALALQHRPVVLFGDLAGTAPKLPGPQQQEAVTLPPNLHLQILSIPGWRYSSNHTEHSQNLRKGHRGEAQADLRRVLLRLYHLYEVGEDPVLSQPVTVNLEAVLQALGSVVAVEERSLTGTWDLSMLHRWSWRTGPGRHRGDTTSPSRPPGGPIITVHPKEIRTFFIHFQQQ
# Sequence of UniProt P27816 (P27816 whole entry, looked up): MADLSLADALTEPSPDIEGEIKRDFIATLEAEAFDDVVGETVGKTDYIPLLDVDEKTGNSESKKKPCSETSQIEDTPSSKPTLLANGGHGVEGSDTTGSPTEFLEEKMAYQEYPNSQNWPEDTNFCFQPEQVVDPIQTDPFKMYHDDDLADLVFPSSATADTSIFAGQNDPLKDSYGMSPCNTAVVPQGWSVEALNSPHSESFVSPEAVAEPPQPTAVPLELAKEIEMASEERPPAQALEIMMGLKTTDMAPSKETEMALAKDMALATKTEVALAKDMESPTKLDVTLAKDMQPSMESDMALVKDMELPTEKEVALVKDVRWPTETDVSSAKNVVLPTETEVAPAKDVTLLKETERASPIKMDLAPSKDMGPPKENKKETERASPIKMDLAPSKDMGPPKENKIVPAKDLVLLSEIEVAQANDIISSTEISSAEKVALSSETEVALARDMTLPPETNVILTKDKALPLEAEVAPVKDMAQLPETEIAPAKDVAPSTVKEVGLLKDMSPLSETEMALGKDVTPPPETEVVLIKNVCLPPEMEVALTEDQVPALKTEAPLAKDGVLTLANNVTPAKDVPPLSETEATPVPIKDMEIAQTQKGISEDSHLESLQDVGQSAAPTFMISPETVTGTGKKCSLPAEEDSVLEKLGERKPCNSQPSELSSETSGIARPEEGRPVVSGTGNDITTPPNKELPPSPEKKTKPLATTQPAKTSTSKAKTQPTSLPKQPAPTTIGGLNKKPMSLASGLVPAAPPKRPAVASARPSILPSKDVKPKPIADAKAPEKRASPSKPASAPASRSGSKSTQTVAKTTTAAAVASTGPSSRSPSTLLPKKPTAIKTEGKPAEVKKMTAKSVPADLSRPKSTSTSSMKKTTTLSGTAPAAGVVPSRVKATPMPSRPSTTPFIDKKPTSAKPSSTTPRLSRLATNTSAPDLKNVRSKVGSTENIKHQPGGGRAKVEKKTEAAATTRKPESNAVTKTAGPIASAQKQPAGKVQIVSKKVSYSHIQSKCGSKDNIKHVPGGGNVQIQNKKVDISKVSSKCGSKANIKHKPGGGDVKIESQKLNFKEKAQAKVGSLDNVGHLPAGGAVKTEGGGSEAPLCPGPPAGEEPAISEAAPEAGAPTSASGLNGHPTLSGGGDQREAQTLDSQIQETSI
# Sequence of UniProt Q8WYH8 (Q8WYH8 whole entry, looked up): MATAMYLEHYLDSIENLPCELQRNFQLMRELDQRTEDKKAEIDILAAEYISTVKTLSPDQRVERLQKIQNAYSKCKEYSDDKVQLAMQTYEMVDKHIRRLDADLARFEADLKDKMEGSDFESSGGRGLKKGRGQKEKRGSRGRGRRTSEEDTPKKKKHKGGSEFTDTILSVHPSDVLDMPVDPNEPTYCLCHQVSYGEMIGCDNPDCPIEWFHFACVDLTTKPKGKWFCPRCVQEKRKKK
row,Target,log2 fold change
1,KIF1B isoform 3 (UniProt O60333),0.168
2,LIN52 (UniProt Q52LA3),-0.117
3,MAP3K20 isoform 2 (UniProt Q9NYL2),-0.134
4,LSR isoform 3 (UniProt Q86X29),0.435
5,MAP4 isoform 5 (UniProt P27816),0.027
6,IKZF1 isoform 2 (UniProt Q13422),-0.024
7,MAP4K4 isoform 6 (UniProt O95819),0.02
8,ING5 (UniProt Q8WYH8),0.206
9,LOX (UniProt P28300),-0.017
10,ILF3 (UniProt Q12906),-0.074
11,LEPROT (UniProt O15243),0.041
12,MED17 (UniProt Q9NVC6),0.015
13,MAN2B2 (UniProt Q9Y2E5),0.147
14,MED29 (UniProt Q9NX70),-0.136
